# Experimental data published in PubChem BioAssay AID598 (SRMLSC, 2007).
# Screen size: about 85,000 compounds; about 5,100 (6%) were called active.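 Rule for the calls: active = viability at or below 40%; inactive = viability above 40%.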 Only a selection was taken, and actives are over-represented in it overall.
# Test: H69AR cell viability reduction – human, 86K library, primary screen (AID 598);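 note: multidrug resistant small cell line overexpressing MRP-1 efflux transporter; 100% = mean luminescence of untreated control wells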
# Settings: H69AR lung tumor viability, ATP luminescence, 72 h; at 10 µM; stronger effect = lower value
row,Structure (SMILES),viability
1,CC1Cc2ccccc2N1C(=O)c1cc2sccc2n1Cc1ccccc1 (configuration not stated),90.3% (inactive)
2,Cc1oc(-c2ccccc2Cl)[n+]([O-])c1C,85.9% (inactive)
3,CCN1CCN(c2c(Cl)cccc2NC(=O)c2ccc(Br)o2)CC1,90.5% (inactive)
4,O=C(Nc1cc(-c2nn(CC(=O)N3CCCCC3)c(=O)c3ccccc23)ccc1N1CCOCC1)c1ccc(Cl)cc1,93.1% (inactive)
5,O=C(Nc1ccc2ccccc2c1)Nc1ccc2snnc2c1,7.33% (active)
6,CCOC(=O)C1CCN(C(c2cc3cc(C)cc(C)c3[nH]c2=O)c2nnnn2C2CCCCC2)CC1 (configuration not stated),6.09% (active)
7,CCN1C(=O)/C(=C2/Sc3ccc(OC)cc3N2C)SC1=Nc1ccc(C)cc1,66.1% (inactive)
8,CCN1CCN(c2ncnc3c2oc2nc(C)c4c(c23)CC(C)(C)OC4)CC1,81.8% (inactive)
9,CC(C)(C)C(=O)c1cnc(Nc2ccccc2)s1,55% (inactive)
10,O=C(NC1=NCCS1)c1ccc(Cl)s1,93.3% (inactive)
11,C=CCn1c(CSc2nc3ccccc3s2)nnc1SCC(=O)NCc1ccco1,54.6% (inactive)
12,Cc1ccc(-c2nc3c(cnn3-c3ccccc3)c(=O)o2)cc1,79.6% (inactive)
13,CS(=O)(=O)N(CC(=O)N1CCN(c2ccc(F)cc2)CC1)C1CCCCC1,92% (inactive)
14,Cc1nnc(C)n1/N=C/c1ccc(C(C)C)cc1,106% (inactive)
15,CCOc1ccc(S(=O)(=O)Nc2ccc(S(=O)(=O)Nc3cc(OC)ccc3OC)cc2)cc1,74.9% (inactive)
16,COc1ccc(C(C#N)Nc2ccc(C)cc2)cc1 (configuration not stated),89.5% (inactive)
17,COC(=O)c1ccccc1NC(=O)Cn1nc(C(F)(F)F)c2c1CCC2,84.3% (inactive)
18,COc1ccc(C(=O)n2nc(-c3ccc(C)cc3)nc2N)cc1OC,22% (active)
19,COC(=O)c1cc(OC)ccc1-c1ccc(OC)cc1,29.3% (active)
20,Cc1nn(C(C)CC(=O)O)c(C)c1C (configuration not stated),98.2% (inactive)
21,O=C1Nc2cc(Cl)c(Cl)cc2N(O)N1c1cc(Cl)cc(Cl)c1,102% (inactive)
22,COc1ccc(C(=O)N2CC3(C)CC2CC(C)(C)C3)cc1OC (configuration not stated),88.7% (inactive)
23,CCCOn1c(-n2nc(C)cc2C)nc2ccccc2c1=O,93.8% (inactive)
24,COc1ccc(C2=NOC3(CC(=O)N(c4ccc(C)cc4)C3=O)C2)cc1 (configuration not stated),98.4% (inactive)

row,Structure (SMILES),viability
1,COCCCn1c2nc3ccccc3nc2c2c(=O)n(Cc3ccc(Cl)cc3)c(C)nc21,64.8% (inactive)
2,CCCCNC(=O)CSc1nc2n[nH]c(C)c2c(=N)n1-c1cccc(Cl)c1C,15.5% (active)
3,OC(COc1cccc2ccccc12)CN1CCN(c2ccccn2)CC1 (configuration not stated),86.3% (inactive)
4,CC(=O)c1ccc(OCCN2CCOCC2)cc1,85.9% (inactive)
5,CCC1(C)Cc2c(sc3nc4n(c(=O)c23)CCCS4)CO1 (configuration not stated),93.3% (inactive)
6,C#CCNc1nc(C(C)C)nc2c1nnn2Cc1ccccc1F,104% (inactive)
7,COc1ccc(CN(CC(=O)NC2CCCC2)C(=O)CCC(=O)Nc2cc(C)on2)cc1,96.3% (inactive)
8,CC1(C)CC(CC(=O)O)C(=O)O1 (configuration not stated),98% (inactive)
9,Cc1cccc(CCNS(=O)(=O)c2ccc(S(=O)(=O)NC3CCCC3)cc2)c1,78% (inactive)
10,CCC(=O)Nc1nc2ccccc2n1Cc1ccccc1C,65.7% (inactive)
11,CC1CCCC(C)N1CCCNC(=O)c1cc2c(=O)n(C)c3ccccc3c2n1C (configuration not stated),69.1% (inactive)
12,CCOC(=O)c1cc2c(ccn2C)n1CC(=O)N1CCC(C)CC1,88.5% (inactive)
13,Cc1ccc(OCC(=O)Nc2ccc(-c3nnc(-c4ccco4)o3)cc2)cc1,90.5% (inactive)
14,Cc1cccc(C(=O)Nc2ccccc2N2CCN(c3ccc(F)cc3)CC2)c1,89.6% (inactive)
15,O=C(COC(=O)c1ccc2c(c1)OCCO2)NCc1ccccc1,92.1% (inactive)
16,Cc1cnc(NC(=O)CSc2nnc(C)s2)s1,81.4% (inactive)
17,COC(=O)NC1(C(F)(F)F)NC(=O)N(C2CCCCC2)C1=O (configuration not stated),103% (inactive)
18,CCOC(=O)c1c(C)oc2cc(Br)c(OCC(N)=O)cc12,80.2% (inactive)
19,Cc1ccc(CN(C(=O)c2sc3ccccc3c2Cl)C2CCS(=O)(=O)C2)cc1 (configuration not stated),18.5% (active)
20,Cn1c2c(c(=O)n(C)c1=O)C(c1cccc([N+](=O)[O-])c1)Nc1ccccc1O2 (configuration not stated),88.5% (inactive)
21,CC(C)c1nc2ccc(C(=O)O)cc2[nH]1,94.4% (inactive)
22,O=C(c1ccc(Cl)c(Cl)c1)N1CCCC1,95.3% (inactive)
23,C=C(C)Cn1c(SCC(=O)NCc2ccco2)nc2sc3c(c2c1=O)CCC3,49.4% (inactive)
24,O=S(=O)(N1CCCCC1)N1CCNCC1,100% (inactive)

row,Structure (SMILES),viability
1,C=CCn1c(N)c(S(=O)(=O)c2cccs2)c2nc3ccccc3nc21,76.4% (inactive)
2,CC1CCN(C(=O)c2cc3nc(C4CC4)cc(C(F)(F)F)n3n2)CC1,97.6% (inactive)
3,S=C1NC(c2ccccc2)=NCN1c1ccc(Br)cc1,88.9% (inactive)
4,CC1CCC(N2CC(=O)N(Cc3ccc4c(c3)OCO4)C(c3ccc(F)cc3)C2=O)CC1 (configuration not stated),100% (inactive)
5,CCn1c(=O)cc(OCC(=O)NCCCN2CCN(c3cccc(Cl)c3)CC2)c2ccccc21,43.8% (inactive)
6,N#C/C(=C\c1ccccc1)c1n[nH]c(Cn2cncn2)n1,96.8% (inactive)
7,Cc1cccc2nc(CSc3nc4[nH]ncc4c(=O)n3-c3cccc(Cl)c3)cc(=O)n12,41.8% (inactive)
8,CC1CCc2c(sc(NC(=O)c3ccc(Cn4cc(Br)cn4)o3)c2C(N)=O)C1 (configuration not stated),101% (inactive)
9,CC(=O)c1ccc2c(c1)c1ccccc1n2CC(C)C,73.2% (inactive)
10,CCOCc1nnc(NC(=O)CSc2ccc(C)cc2)s1,94.8% (inactive)
11,COc1ccccc1NC(=O)C1=C(C)Nc2nnnn2C1c1cccc(Br)c1 (configuration not stated),45.1% (inactive)
12,C=CCn1c(SCc2c(C(=O)OC)sc(N)c2C(=O)OC)nnc1-c1ccc(Cl)cc1,45.2% (inactive)
13,CCN(CC)S(=O)(=O)c1cccc(C(=O)NCC(=O)OCC(=O)NCc2ccccc2)c1,87.6% (inactive)
14,COC(=O)c1cn(-c2ccccc2)nc1-c1cccnc1,108% (inactive)
15,O=C(OC1CCCCC1=O)c1cccc(S(=O)(=O)NCc2ccccc2)c1 (configuration not stated),68.2% (inactive)
16,COc1ccc2nc(SCC(=O)Nc3c(C)cc(C)cc3C)[nH]c2c1,71.7% (inactive)
17,Cc1nnc(SCc2nc3ccccc3nc2C)s1,97.2% (inactive)
18,CCC1(C)Cc2c(sc3nc(SC)nc(N)c23)CO1 (configuration not stated),62.6% (inactive)
19,Cc1ccc(C)c(N(CC(=O)NCc2ccco2)C(=O)CCC(=O)Nc2ccccn2)c1,98.1% (inactive)
20,Cc1ccc(-n2cc3ccc([N+](=O)[O-])cc3n2)cc1,76.8% (inactive)
21,Cc1ccc(-n2c(SCC(=O)Nc3ccc4c(c3)OCO4)nnc2-c2ccccn2)cc1,65.9% (inactive)
22,O=C(Nc1nncs1)c1cccc(S(=O)(=O)N2CCCCC2)c1,94.8% (inactive)
23,CCOC(=O)C(C)n1cnc2sc(C)c(C)c2c1=O (configuration not stated),89.3% (inactive)
24,CC(C)c1nc(N2CCOCC2)c(C#N)c2c1COC(C)(C)C2,79.6% (inactive)

row,Structure (SMILES),viability
1,O=C1NC(Nc2nc3ccccc3s2)(C(F)(F)F)C(=O)N1C1CCCCC1 (configuration not stated),13.4% (active)
2,Oc1c(Cl)cc(Cl)c(Cl)c1Cc1c(O)c(Cl)cc(Cl)c1Cl,13.5% (active)
3,Cc1cc(NC(=O)CSc2nnc(-c3ccc(Cl)s3)o2)no1,96.5% (inactive)
4,COC(=O)c1ccc(N(CC(=O)NC2CCCC2)C(=O)CNC(=O)c2ccco2)cc1,94.9% (inactive)
5,COc1ccc(C(C)=O)cc1CN1C(=O)NC2(CCCCC2C)C1=O (configuration not stated),93.7% (inactive)
6,COc1ccc(S(=O)(=O)Nc2ccc(F)cc2)c(C)c1C,101% (inactive)
7,CCOCCOCCC(C(=O)O)P(=O)(c1ccccc1)c1ccccc1 (configuration not stated),103% (inactive)
8,CC(C)Oc1ccc(C(=O)NC(C)(C)CO)cc1,106% (inactive)
9,OC(CN=c1sc2ccccc2n1CC(O)COc1ccccc1)COc1ccccc1 (configuration not stated),23.3% (active)
10,COc1c(C)cccc1C(=O)Nc1cc(Cl)ccc1N1CCOCC1,82.7% (inactive)
11,COc1ccc(-n2nnnc2SCc2nc(N)nc(N3CCOCC3)n2)cc1,94.2% (inactive)
12,Cn1c(C(=O)NCCCN2CCN(c3cccc(Cl)c3)CC2)cc2c(=O)n(C)c3ccccc3c21,1.66% (active)
13,OCCCN1c2ccccc2Nc2nnc(-c3ccccc3)cc21,39.4% (active)
14,CCCCN(CC)CCNC(=O)c1[nH]c(C)c(C(C)=O)c1C,101% (inactive)
15,OC(CN1C2=NCCCN2c2ccccc21)c1ccc(Br)cc1 (configuration not stated),86.5% (inactive)
16,Cn1c(=O)n(C)c2cc(S(=O)(=O)N3CCCc4ccccc43)ccc21,21.1% (active)
17,CCN(CC)Cc1cc(C(C)=O)ccc1O,98.5% (inactive)
18,COc1ccc(OC)c(-n2cc3c(=O)n(C)c(=O)n(C)c3c2)c1,29.6% (active)
19,Cc1ccc(S(=O)(=O)C2(S(=O)(=O)c3ccc(C)cc3)CCCC2)cc1,18.3% (active)
20,C=C(C)COc1ccc(-c2n[nH]c(C)c2-c2ccccc2OC)c(O)c1,39.9% (active)
21,Clc1ccc(C2CC(c3cccs3)n3ncnc3N2)cc1Cl (configuration not stated),35.8% (active)
22,CCOc1ncccc1C(=O)OCc1cn2cc(Cl)ccc2n1,35.2% (active)
23,Cc1nnc(NC(=O)CCCOc2ccccc2)s1,93.8% (inactive)
24,COc1ccc(Nc2oc(-c3ccccc3Cl)nc2C#N)cc1,14.3% (active)

row,Structure (SMILES),viability
1,CCN(CC)CCCNC(=O)CCc1ccccc1,97.4% (inactive)
2,CCOc1ccc(C(O)Cc2nc3ccccc3n2C)cc1 (configuration not stated),96.6% (inactive)
3,O=c1c2ccccc2nc2n1C1(CCCCC1)Cc1ccccc1-2,83.7% (inactive)
4,O=C(Nc1cccc(NC(=O)c2ccco2)c1)c1cnccn1,87.2% (inactive)
5,Cc1[nH]n(-c2cccc(Cl)c2)c(=O)c1-c1ccc(Cl)cc1,109% (inactive)
6,O=C(COc1cc(Cl)c(Cl)cc1Cl)NC(=O)NC1CCCC1,90.7% (inactive)
7,Cc1cc(SCC(=O)c2ccccc2)nc(SCC(=O)c2ccccc2)n1,72.1% (inactive)
8,CCOC(=O)c1c(NC(=O)CCl)sc(C(=O)N(CC)CC)c1C,2.11% (active)
9,CC(C)Cc1nc(N2CCOCC2)c(C#N)c2c1CCC2,89.6% (inactive)
10,CCOC(=O)c1[nH]c(C)c(C(=O)OCC(=O)N2c3ccccc3CC2C)c1C (configuration not stated),87% (inactive)
11,CCOC(=O)c1ccc(COC(=O)CCc2nc(-c3ccccc3)c(-c3ccccc3)o2)cc1,71.5% (inactive)
12,COc1cccc(NC(=O)Cc2ccc(C)cc2)c1,97.9% (inactive)
13,Cc1cc(C)nc(N2CCN(c3ncnc4c3oc3ccccc34)CC2)n1,103% (inactive)
14,O=C(Nc1nnc(SCc2ccccc2)s1)c1ccco1,96% (inactive)
15,COc1ccc(OC)c(Nc2nc(-c3ccc(O)c(O)c3)cs2)c1,30.8% (active)
16,Cc1ccc(-n2nc3cc(C)c(NC(=O)c4cccnc4)cc3n2)cc1,82% (inactive)
17,CCc1c(C)sc(NC(=O)c2cccs2)c1C(N)=O,99.7% (inactive)
18,CCC1(C)Cc2c(sc3[nH]c(=S)n(Cc4ccccc4)c(=O)c23)CO1 (configuration not stated),25% (active)
19,Nc1ccc(C(=O)OCC(=O)NC2CCCc3ccccc32)cc1[N+](=O)[O-] (configuration not stated),63.4% (inactive)
20,COCCNc1nc(-n2nc(C)cc2C)nc2sc3c(c12)CCCC3,6.95% (active)
21,Cc1ccc2cc(C#N)c(SCC(=O)NCC3CCCO3)nc2c1C (configuration not stated),91.2% (inactive)
